{
  "source": "paper PMC5540273",
  "about": "(PLoS ONE, 2017);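 further: KINOMEscan kinase panel screen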",
  "data": [
    {"test_system": "T1, LKB1", "T1 construct": "gene STK11", "details": "concentration: 1 μM, replicates: in singlicate; n = 1", "units": {"%Inh": "%"}, "values": [
      {"smiles": "CC(=O)c1cccc(NC(=O)NC2CCN(c3ccnc(Nc4ccc(F)cc4)n3)C2)c1", "note": "(stereo not drawn) [GSK1379710]", "%Inh": 23},
      {"smiles": "O=C1NC(=O)C(c2ccc(Cl)cc2)=C1Nc1cccc(Cl)c1", "note": "[SB-317651]", "%Inh": 23},
      {"smiles": "Cc1ccc(NC(=O)Nc2ccccc2F)cc1-c1ccc(C(=O)Nc2ccncc2)cc1", "note": "[GSK1398477]", "%Inh": 0},
      {"smiles": "Cc1ccc(NC(=O)c2ccc(Cl)cc2)cc1-c1ccc(C(=O)Nc2ccncc2)cc1", "note": "[GSK1398467]", "%Inh": 0},
      {"smiles": "Cc1ccccc1-c1cc(-c2c[nH]nc2-c2ccccn2)ccn1", "note": "[GW680061]", "%Inh": 0},
      {"smiles": "CC[C@@H]1CO[C@H](C(=O)Nc2ccccc2)CN1c1cc(-c2ccc3c(N)n[nH]c3c2)nc(NC)n1", "note": "[GSK2376236]", "%Inh": 5},
      {"smiles": "COc1ccc(CSc2nnc(-c3ccc4ncsc4c3)o2)cc1C(F)(F)F", "%Inh": 2},
      {"smiles": "Cc1ccc(-c2nc(Nc3ccncc3)c3ccccc3n2)s1", "note": "[GSK189015]", "%Inh": 0},
      {"smiles": "Cc1ccccc1Cn1ccn2c(=O)cc(N3CCOCC3)nc12", "note": "[GSK2269905]", "%Inh": 0},
      {"smiles": "CS(=O)(=O)CCNCc1nc(-c2ccc3ncnc(Nc4ccc5c(cnn5Cc5ccccc5)c4)c3c2)cs1.Cl.Cl", "note": "[GW569716]", "%Inh": 0},
      {"smiles": "Cc1nccc(-c2c(-c3ccc(F)cc3)ncn2CCCN2CCOCC2)n1.Cl", "note": "[SB-282975]", "%Inh": 0},
      {"smiles": "Cn1cncc1C(=O)NC1CCN(c2ccnc(Nc3ccc(F)cc3)n2)C1", "note": "(stereo not drawn) [GSK1379717]", "%Inh": 0},
      {"smiles": "CN1c2ccc(-c3ccc(C(N)=O)cc3)cc2-c2[nH]ncc2S1(=O)=O", "%Inh": 10},
      {"smiles": "CC(C)c1cc(-c2ccc3c(N)n[nH]c3c2)nc(N)n1", "note": "[GSK2250882]", "%Inh": 14},
      {"smiles": "O=C(Nc1n[nH]c2nc(-c3cccs3)c(Br)cc12)C1CC1", "note": "[SB-735297]", "%Inh": 0},
      {"smiles": "Cc1ccc(NC(=O)Nc2ccc(Cl)cc2)cc1-c1ccc(C(=O)Nc2ccncc2)cc1", "note": "[GSK1398472]", "%Inh": 0},
      {"smiles": "Fc1ccc(-c2nn3cccc(F)c3c2-c2ccncc2)cc1", "note": "[GW475620]", "%Inh": 0},
      {"smiles": "CC(C)c1ccc(O)cc1Nc1ccnc2ccc(C(F)(F)F)cc12", "note": "[GW482059]", "%Inh": 0},
      {"smiles": "Fc1ccc(-c2nc3n(c2-c2ccncc2)CCS3)cc1", "note": "[GI98581]", "%Inh": 11},
      {"smiles": "O=C(Nc1n[nH]c2cc(-c3ccsc3)ccc12)C1CC1", "note": "[SB-732932]", "%Inh": 0},
      {"smiles": "Cc1cnc(N)c(/C=C/c2cncc(C(=O)NCCc3ccc(Cl)cc3Cl)c2)c1.Cl", "note": "[GSK190937]", "%Inh": 28},
      {"smiles": "CC(=O)c1c(C)c2cnc(Nc3ccc(N4CCNCC4)cn3)nc2n(C2CCCC2)c1=O", "%Inh": 0},
      {"smiles": "COc1ccc2cc(-c3nc(-c4ccccc4C(C)C)[nH]c3-c3ccncc3)ccc2c1", "note": "[SB-660566]", "%Inh": 0},
      {"smiles": "CCc1ccc(-c2ccc3c(c2)-c2n[nH]cc2S(=O)(=O)N3C)cc1", "%Inh": 17}
    ]}
  ]
}
